# Assay results as given in PubChem BioAssay AID1222 (Sanford-Burnham Center for Chemical Genomics, 2008).
# Fewer than 10 of roughly 190,000 compounds were called active. These entries were drawn from the full list. Measured potencies and affinities stand elsewhere. Values without a mark were called inactive.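 The calls were made as follows: active = EC50 below 50 µM in the dose-response confirmation; inactive = the rest.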
# Assay: protection against thapsigargin-triggered cell killing – 384-well, CSM14.1, ATP luminescence, primary screen (AID 1222);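 also: death triggered by thapsigargin at about 15 µM added after 2 h compound pretreatment; cell ATP read after overnight thapsigargin exposure of roughly 18 to 22 hours; reference of the scale not given here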
# Conditions: CSM14.1 thapsigargin-induced death rescue, at 20 µM, active compounds read high
row,Structure (SMILES),cellular ATP content (survival) [%]
1,CCCOC(=O)CN1C(=O)c2ccccc2C1=O,-2.4
2,Cc1ccc(S(=O)(=O)N(CC(=O)N/N=C/c2cccc(Cl)c2)c2cccc3cccnc23)cc1,4.7
3,CCC(Sc1nc(N)cc(=O)[nH]1)C(=O)Nc1cc(C)on1 (centres undefined),1.6
4,COc1ccc(NC(=O)c2ccccc2NC(=O)CSc2ccc(C)cc2)cc1,4
5,Cc1ccc(C(=O)NNC2CC(=O)N(c3ccc4c(c3)OCCO4)C2=O)cc1 (centres undefined),-0.8
6,NC(N)=NC(N)=Nc1ccc(SC(F)(F)F)cc1,0.3
7,COc1ccccc1-c1noc(CCC(=O)Nc2cc(C(F)(F)F)ccc2Cl)n1,1
8,O=C(Nc1cccc(-c2cn3cccnc3n2)c1)Nc1ccccc1F,-0.8
9,O=C(NNS(=O)(=O)c1ccccc1)c1ccc(S(=O)(=O)N2CCCCC2)cc1,-2.8
10,CSc1ccc(C(C(C(=O)c2cccs2)N2CCOCC2)N2CCOCC2)cc1 (centres undefined),-1.7
11,CCCn1c(=O)c2ccccc2n2c(SCC(=O)NCc3cccs3)nnc12,2.6
12,COC(=O)C1=C(N)Oc2cc(C)n(Cc3cccnc3)c(=O)c2C1c1cc(OC)ccc1OC (centres undefined),-3.1
13,O=C(COc1ncnc2scc(-c3ccccc3)c12)NC1CCCc2ccccc21 (centres undefined),-2.4
14,O=c1ccccn1CCOc1ccccc1Cl,0.2
15,CCOC(=O)C1C(=O)C=C(c2ccc(Br)cc2)CC1c1ccco1 (centres undefined),0.2
16,C[C@@H]1NC(=O)c2cc([N+](=O)[O-])cc(I)c2NCCCC[C@@H](C(N)=O)NC(=O)[C@H](CCC(=O)O)NC1=O,6.5
17,Cc1cc(C)n2nc(-c3ccsc3-n3c(C)ccc3C)cc2n1,6
18,Cn1c(=NC(=O)C2CCN(S(=O)(=O)c3cccs3)CC2)sc2ccccc21,-0.7
19,COC(=O)COc1ccc(S(=O)(=O)N2CCc3ccccc3C2)cc1C,-0.7
20,Cc1ccc(C(=O)/C=C/c2ccc(F)cc2)o1,-13.2

row,Structure (SMILES),cellular ATP content (survival) [%]
1,O=C(O)CCCn1cc(NC(=O)c2cc(F)c(F)cc2Cl)cn1,-2.1
2,COc1ccccc1CNC(=O)CCNC(=O)Cn1cnc2ccccc2c1=O,0.7
3,CC1(C)CC(=O)C2=C(C1)NC(=O)CC2c1cc2c(cc1Br)OCO2 (centres undefined),-0.1
4,O=C(N/N=C/c1ccncc1)NC1CCCCC1,-0.5
5,COc1cc(C(=O)Nc2cccc(-c3cn4cccnc4n3)c2)cc(OC)c1OC,-2
6,O=C1c2ccccc2C(=O)C1C1=Nc2ccccc2NC(c2ccccc2)C1 (centres undefined),4.7
7,Nc1ccc(Cc2nc3cc4ccccc4cc3[nH]2)cc1,-1.5
8,CCc1cccc(C)c1NC(=S)N(Cc1cccnc1)Cc1ccco1,-2.7
9,O=C(COc1ccc(Cl)cc1)N1CCN(C(=O)Cc2ccccc2)CC1,5.3
10,CCOC(=O)N1CCN(C(=O)c2cnn3ccccc23)CC1,2.2
11,O=C(N/N=C/c1cccc(Oc2ccccc2)c1)c1ccccc1Br,0
12,Cc1cccc(-n2cnc3cc(C(=O)N4CCc5ccccc54)ccc32)c1,-2.1
13,Cc1[nH]nc(Nc2ccc(O)cc2)c1[N+](=O)[O-],-1.1
14,O=C(/C=C/c1ccco1)OCn1nnc2ccccc2c1=O,-0.7
15,Cc1cccc(-c2ncc(CN3CCN(CCC(C)C)C(CCO)C3)cn2)c1 (centres undefined),0.8
16,COc1ccc(C2N(c3ccc(OC)cc3)C(=S)N3CCCN23)cc1 (centres undefined),3.3
17,COc1ccccc1NC(=S)N(Cc1ccc(C)cc1)Cc1cccnc1,2.6
18,Cc1ccc(C(=O)NNC(=O)CSc2nnc(-c3ccccc3)n2Cc2ccccc2)cc1,-1.4
19,O=C(CSc1ncnc2nc[nH]c12)N1CCN(c2ccccc2)CC1,0.6
20,CC1CCN(CCC(=O)N/N=C/c2ccc([N+](=O)[O-])cc2)CC1,-1.3

row,Structure (SMILES),cellular ATP content (survival) [%]
1,CC(C)C(=O)c1cn(CC(=O)N2CCCc3ccccc32)c2ccccc12,0.1
2,O=C(NC1CCCCC1)C(c1ccc2ncccc2c1)N(Cc1ccccc1)C(=O)c1cccs1 (centres undefined),-2.1
3,O=C(NC1CCCCC1)C(c1ccc2ncccc2c1)N(Cc1cccs1)C(=O)c1cccs1 (centres undefined),-8.2
4,O=C(NC1CCCCC1)C(c1ccc2ncccc2c1)N(Cc1ccc(F)cc1)C(=O)c1cccs1 (centres undefined),-1.3
5,O=C(NC1CCCCC1)C(c1ccc2ncccc2c1)N(Cc1ccc2c(c1)OCO2)C(=O)c1cccs1 (centres undefined),-4
6,COc1ccc(C(C(=O)NC2CCCCC2)N(C(=O)CCCC(=O)Nc2ccccn2)c2ccc3c(c2)OCCO3)cc1 (centres undefined),3.5
7,O=C(NC1CCCCC1)C(c1ccc2ncccc2c1)N(Cc1ccco1)C(=O)c1ccc2c(c1)OCCO2 (centres undefined),14.1
8,O=C(CCCC(=O)N(c1ccc2c(c1)OCCO2)C(C(=O)NC1CCCCC1)c1ccc(F)cc1)Nc1ccccn1 (centres undefined),-0.3
9,COc1ccc(CN(C(=O)c2nsc(Cl)c2Cl)C(C(=O)NC2CCCCC2)c2ccc(OC)cc2)cc1 (centres undefined),-2.1
10,OC(C#CCN1CCOCC1)(c1ccccc1)C1CC1 (centres undefined),-0.9
11,COc1ccc(C(CC(=O)O)NC(=O)Cc2ccccc2)cc1OC (centres undefined),-3
12,C=CCOc1ccc(C2CC(C)=NN2c2ccccc2)cc1 (centres undefined),6.2
13,Cc1ccc2c(c1)nnn2C1CCN(CC(=O)NCc2ccccc2F)CC1,3.5
14,COc1cc(C(C#N)N2N=C(c3ccccc3)CC2c2ccccc2)ccc1O (centres undefined),0.2
15,CN(C)c1nc(N/N=C/c2ccccc2O)nc(Nc2ccc(F)cc2)n1,-6.9
16,Fc1cccc(Cc2noc(CN3CCC(c4ccncc4)CC3)n2)c1,1.8
17,O=C(COc1ccc(Cl)cc1Cl)NCCCCc1ccccc1,-2.7
18,CS(=O)(=O)N1CCCC(C(=O)NCc2ccc(F)cc2)C1 (centres undefined),0.6
19,CC(=O)Nc1sc2c(c1C(c1ccccn1)N1CCN(C)CC1)CCCC2 (centres undefined),-0.7
